Reference: the supplement of paper PMC11219838
Values without a mark were called inactive.

What was measured:
Settings in all cases: 60 µM; 5 days; temperature: 20 °C
Meloidogyne hapla J2 = experiment: proportion of mobile M. hapla J2 relative to DMSO control (fraction of DMSO control); higher = more viable, less nematicidal, active = 0.7 or less
Method in brief: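 About 25 M. hapla J2 were placed in each well of a 96-well plate in distilled water, and compound was pinned in to a final 60 µM with 0.6% v/v DMSO. The sealed plates were shaken at 200 rpm at 20 °C for 5 days, after which 2 µL of 1 M NaOH went into each well. Mobility was then scored under the microscope and divided by the mean value from DMSO-only wells on the same plate. Each plate held eight such DMSO wells, and two biological replicates were averaged.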

[1] = system: Caenorhabditis elegans dauer (daf-2(e1370)); experiment: proportion of mobile C. elegans dauer larvae relative to DMSO control (fraction of DMSO control); higher = more viable, less nematicidal, active = 0.63 or less; extreme values may be limits of the assay
Method in brief: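 Compound was added by pinning to 60 µM final, giving 0.6% v/v DMSO, in 96-well plates containing about 20 C. elegans dauers per well in liquid NGM. These dauers came from synchronized larvae held on MYOB plates with E. coli OP50 for 48 h at 25 °C. Plates were sealed and shaken at 200 rpm at 20 °C for 5 days. Under a dissection microscope, the proportion of mobile worms was scored relative to DMSO wells, and two biological replicates were averaged.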

Ditylenchus dipsaci = experiment: proportion of mobile D. dipsaci (mixed stage) relative to DMSO control (fraction of DMSO control); higher = more viable, less nematicidal, active = 0.86 or less; extreme values may be limits of the assay
Method in brief: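 Ditylenchus dipsaci nematodes were cultured on pea plants in Gamborg B-5 agar, then extracted into water through a filter funnel, and roughly 20 worms in distilled water were placed in each well of a 96-well plate. Compound was pinned in to a final concentration of 60 µM (0.6% v/v DMSO), and the sealed plates were shaken at 200 rpm for 5 days at 20 °C. Mobile worms were counted under the microscope after 2 µL of 1 M NaOH was added. Mobility is given relative to DMSO controls as the mean of two biological replicates.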

SMILES	proportion of mobile M. hapla J2 (Meloidogyne hapla J2)	proportion of mobile C. elegans dauer larvae [1]	proportion of mobile D. dipsaci (Ditylenchus dipsaci)
O=C(Nc1ccc(-c2noc(-c3ccc(Cl)cc3)n2)cc1)c1ccco1	1.04	1	1
CCCC(=O)Nc1ccccc1-c1nc(-c2cccnc2)no1	1.04	1	1
FC(F)(F)c1cccc(-c2noc(-c3ccccc3Cl)n2)c1	1.04	1	1
Cc1cccc(C)c1NC(=O)CSc1nnc(-c2ccncc2)o1	0.908	1	1
CC(C)(C)c1ccc(OCc2nc(-c3ccccc3)no2)cc1	0.987	1	1
COc1ccccc1-c1nc(-c2ccc(Cl)cc2Cl)no1	1	1	1
COc1ccc(-c2noc(-c3cccc(C)c3)n2)cc1	1.08	0.889	1
O=C(CSc1nnc(-c2ccc(Br)cc2)o1)N1CCCCCC1	0.844	1	1
COc1ccc(Cl)cc1NC(=O)CSc1nnc(-c2ccco2)o1	0.917	1	1
Cc1ccccc1OCc1nc(-c2cccs2)no1	0.753	1	1
O=C(CSc1nnc(-c2ccccc2Cl)o1)Nc1nccs1	0.992	1	1
COc1ccc(Cl)cc1-c1noc(-c2ccccc2C)n1	0.93	1	1
CCCSc1nnc(-c2ccc(Cl)cc2Cl)o1	0.991	0.143 (active)	1
CCOc1nc(C)ccc1-c1noc(-c2cccc(C)c2)n1	0.847	1	1
CC(Sc1nnc(-c2cccnc2)o1)C(=O)c1ccccc1 (configuration not stated)	1.03	1	1
Cc1ccc(-c2nc(-c3ccccc3)no2)cc1Cl	0.996	1	1
CCCCc1nc(-c2ccc(-c3ccc(C)cc3)nc2OC)no1	0.843	1	1
O=C(CSc1nnc(-c2ccc(Br)cc2)o1)NC1CCCCC1	1.04	1	1
CCOc1ccccc1-c1nnc(SCC(=O)NC(C)CC)o1 (configuration not stated)	0.951	1	1
CN(C)c1ccc(-c2nnc(SCc3ccccc3)o2)cc1	0.991	1	1
Cc1ccc(-c2noc(COc3cccc(C)c3)n2)cc1	0.972	1	1
Cc1ccc(OCc2nc(-c3ccncc3)no2)c(Br)c1	0.993	1	1
COc1ccc(C(=O)CSc2nnc(-c3cccc4ccccc34)o2)cc1	0.929	1	1
Cc1ccc(-c2noc(-c3cccc(Br)c3)n2)cc1	1.04	1	1
COc1cccc(-c2noc(-c3ccc(C)cc3)n2)c1	0.948	0 (active)	1

SMILES	proportion of mobile M. hapla J2 (Meloidogyne hapla J2)	proportion of mobile C. elegans dauer larvae [1]	proportion of mobile D. dipsaci (Ditylenchus dipsaci)
Cc1ccc(CSc2nnc(-c3cccc(Br)c3)o2)c(C)c1	1.02	1	1
COc1cccc(-c2noc(COc3cc(C)ccc3C)n2)c1	0.873	1	1
CCn1c(SCc2ccc(OC)cc2)nnc1-c1ccco1	0.611 (active)	1	1
O=C(CSc1nnc(-c2ccccc2)o1)Nc1cc(C(F)(F)F)ccc1Cl	1.04	1	1
COc1cccc(-c2noc(COc3ccc(Cl)cc3)n2)c1	0.993	1	1
Cc1ccc(OCc2nc(-c3cccnc3)no2)c(Br)c1	0.992	1	1
CC(C)(C)c1ccc(-c2nc(-c3ccncc3)no2)cc1	1.03	1	1
O=C(CSc1nnc(-c2ccccc2)o1)N1CCc2ccccc21	0.993	1	1
CCC(=O)Nc1ccccc1-c1nc(-c2ccccn2)no1	0.865	1	1
COc1ccc(-c2noc(COc3ccc(C)cc3Br)n2)cc1	1.01	1	1
COc1ccc(-c2noc(CSc3nc(C)cc(C)n3)n2)cc1	0.992	1	0.833 (active)
Cc1ccc(-c2nc(-c3cccc(C(F)(F)F)c3)no2)cc1	1.04	1	1
Cc1cccc(-c2noc(-c3ccc(Br)cc3)n2)c1	1.04	1	1
Brc1ccccc1-c1nc(-c2ccc3c(c2)OCO3)no1	1.04	1	1
Clc1ccc(-c2noc(-c3ccncc3)n2)cc1	0.784	1	1
CC1CC(C)CN(C(=O)CSc2nnc(-c3cccc(Cl)c3)o2)C1 (configuration not stated)	1.04	1	1
Cc1cc(Cl)ccc1NC(=O)CSc1nnc(-c2ccncc2)o1	0.974	1	1
C=C(C)COc1ccc(-c2nc(-c3cccnc3)no2)cc1	0.919	1	1
COc1ccccc1CC(=O)Nc1ccc(-c2noc(-c3ccccc3C)n2)cc1	0.743	1	1
Cc1ccc(-c2noc(-c3ccccc3C)n2)cc1	1.04	0.562 (active)	1
Cc1cc(OCc2nc(-c3cccnc3)no2)cc(C)c1Br	1.05	1	1
CCOc1ccccc1-c1nnc(SCc2ccccc2)o1	0.891	1	1
c1cncc(-c2noc(-c3cccc4ccccc34)n2)c1	1.04	1	1
CCc1cccc(C)c1NC(=O)CSc1nnc(-c2ccccc2)o1	1.04	1	1
COc1ccc(-c2noc(-c3ccccc3C)n2)cc1	0.898	0.533 (active)	1

SMILES	proportion of mobile M. hapla J2 (Meloidogyne hapla J2)	proportion of mobile C. elegans dauer larvae [1]	proportion of mobile D. dipsaci (Ditylenchus dipsaci)
CN(C(=O)CSc1nnc(-c2ccccc2)o1)c1ccccc1	1.02	1	1
Cc1ccc(-c2nnc(SCc3ccccc3)o2)cc1	0.256 (active)	0.371 (active)	0.889
Clc1ccc(-c2nc(-c3ccncc3)no2)c(Cl)c1	0.942	1	1
Cc1ccc(OCc2nc(-c3ccccc3Cl)no2)cc1C	1.04	1	1
COc1nc2ccc(C)cc2cc1-c1noc(-c2ccncc2)n1	0.849	1	1
Brc1ccc(OCc2nc(-c3cccnc3)no2)cc1	0.955	1	1
Ic1ccc(-c2nc(-c3cccnc3)no2)cc1	1.02	1	1
COc1ccccc1NC(=O)CSc1nnc(-c2cccc3ccccc23)o1	0.811	1	1
Cc1cccc(-c2noc(-c3ccccc3F)n2)c1	0.874	1	1
COc1nc(-c2ccc(C)cc2)ccc1-c1noc(-c2ccc(F)cc2)n1	0.925	1	1
COc1ccc(-c2noc(COc3ccc(Cl)cc3C)n2)cc1	0.94	1	1
COc1ccccc1OCc1nc(-c2cccc(Br)c2)no1	0.499 (active)	1	1
Clc1ccc(-c2noc(-c3ccccc3Cl)n2)cc1	0.927	1	1
Cc1ccc(-c2nnc(SCC(=O)Nc3ccc(F)cc3)o2)cc1	1.04	1	1
CC(C)(C)c1ccc(OCc2nc(-c3ccncc3)no2)c(Br)c1	0.875	1	1
Cc1ccc(-c2nc(-c3ccccc3Cl)no2)c(Cl)c1	0.942	1	1
Ic1ccccc1-c1nc(-c2cccnc2)no1	1.02	1	1
CCCCc1ccc(-c2nc(-c3cccnc3)no2)cc1	0.977	1	1
Cc1cc(OCc2nc(-c3ccccn3)no2)ccc1Cl	0.834	1	1
Cc1ccc(NC(=O)CSc2nnc(-c3ccco3)o2)cc1Cl	0.96	1	0.5 (active)
CC(C)CCC(=O)Nc1ccccc1-c1nc(-c2ccccn2)no1	1.03	1	1
Ic1cccc(-c2nc(-c3cccnc3)no2)c1	1.04	1	1
COc1ccc(-c2noc(COc3ccccc3C)n2)cc1	1.03	1	1
Cc1ccc(OC(C)c2nc(-c3ccc4c(c3)OCO4)no2)cc1C (configuration not stated)	0.943	1	1
